The record followed here is PubChem BioAssay (NCI).

About 79,000 compounds went through this panel and 15% of them were active in at least one assay; those are over-represented in the sample as a whole. Unmarked numbers belong to inactive results. Active and inactive are the calls of the source. No stated cut-off is given here; in the data, active means growth inhibition above about 70%; inactive means the rest.

Assay [1] is described as follows: NCI Yeast Anticancer Drug Screen. Data for the rad50 strain (AID 155).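 Further: 0% = growth of vehicle-only cultures of the same strain.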 Particulars: S. cerevisiae rad50 strain growth inhibition; at 50.0 µM; hits give high values. The method, boiled down: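 Genetically altered yeast (DNA repair pathway); compound treatment; growth inhibition vs vehicle ctrl.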
A short description of assay [2]: NCI Yeast Anticancer Drug Screen. Data for the mec2-1 strain (AID 157). The settings on record: S. cerevisiae mec2-1 strain, at 50.0 µM, hits give high values. The method, boiled down: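 Cells of the genetically defined mec2-1 yeast strain are incubated with test compound. Inhibition of growth is calculated against vehicle-treated controls.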
Assay [3] can be described thus: NCI Yeast Anticancer Drug Screen. Data for the sgs1 mgt1 strain (AID 161).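 Further: 0% = growth of cultures given vehicle only.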 Particulars: S. cerevisiae sgs1 mgt1 strain, at 50.0 µM, hits give high values. An outline of the steps:
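Read-out: growth inhibition vs vehicle controls. Cells: mutant yeast strain deficient in DNA damage repair.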

Assay [4] in a line: NCI Yeast Anticancer Drug Screen. Data for the cln2 rad14 strain (AID 165).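 Further: 0% = growth equal to vehicle treated cultures.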 The settings on record: S. cerevisiae cln2 rad14 strain, at 50.0 µM, hits give high values. The method, boiled down: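 The screen exposed genetically defined yeast (cln2 rad14) to test compounds and scored growth inhibition relative to vehicle-treated controls.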
Assay [5] is described as follows: NCI Yeast Anticancer Drug Screen. Data for the bub3 strain (AID 167). The settings on record: S. cerevisiae bub3 mutant strain, at 50.0 µM, hits give high values. An outline of the steps:
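Yeast carrying a defined mutation is treated with each compound, and growth is compared with that of vehicle-exposed cells to give inhibition.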

Assay [6] can be described thus: NCI Yeast Anticancer Drug Screen. Data for the mlh1 rad18 strain (AID 175). Particulars: S. cerevisiae mlh1 rad18 strain growth inhibition; at 50.0 µM; hits give high values. The method, boiled down:
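Compound-treated yeast growth, normalised to vehicle controls. Strain bears defined DNA repair mutations.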

In the case of `COc1ccc2c(c1)C1=C(CC2)C(=O)OC1=O`, the growth inhibition in assay [1] was -0.9%; in assay [2], 11.7%; in assay [3], 28.5%; in assay [4], 2.8%; in assay [5], 5.05%; in assay [6], -4.85%.
As to `CCCCOC(=O)N1CCCCC1`, the growth inhibition is -9.75% in assay [1]; -8.15% in assay [2]; -17.3% in assay [3]; -5.9% in assay [4]; -14.3% in assay [5]; -5.75% in assay [6].
On to `Cn1c(=O)c2c(nc3sc4ccccc4c(=O)n32)n(C)c1=O`, for which the growth inhibition in assay [1] was 19.2%; in assay [2], -9.05%; in assay [3], -7.4%; in assay [4] it was 16.6%; in assay [5] it was -30.9%; in assay [6], 13.8%.
Turning to `COc1cccc(/C=N/N(C)c2c([N+](=O)[O-])cc(C(F)(F)F)cc2[N+](=O)[O-])c1O`, the growth inhibition in assay [1] was -1.3%; in assay [2] it was -17.3%; in assay [3] it was -16.6%; in assay [4], 14.1%; in assay [5], 3.7%; in assay [6] it was -5.8%.
As for `COc1cc(C2C(C(=O)O)=C(CO)Oc3cc4c(cc32)OCO4)cc(OC)c1OC` (stereo not given), the growth inhibition in assay [1] is -5.4%; in assay [2], 7.35%; in assay [3], -4.95%; in assay [4], 1.1%; in assay [5] it was -4.6%; in assay [6] it was 4.25%.
Take `CCCC(=O)Nc1ccc2c(ccn2COC)c1`: the growth inhibition in assay [1] is -37.2%; in assay [2] it was -2.2%; in assay [3] it was -2.05%; in assay [4] it was 8.7%; in assay [5], 8.45%; in assay [6], -18.2%.
With `N#Cc1c2c(c(N3CCCCC3)n3c1nc1ccccc13)CCC2`, the growth inhibition is 19.4% in assay [1]; 13.9% in assay [2]; 26.8% in assay [3]; 8% in assay [4]; 19.9% in assay [5]; 19.9% in assay [6].
On to `COc1ccc2oc(=N)c(C(=O)NCc3ccccc3)cc2c1`, for which the growth inhibition was -4% in assay [1]; -0.85% in assay [2]; -19.1% in assay [3]; -6.35% in assay [4]; -34.1% in assay [5]; -24.6% in assay [6].
For `BrC1CCC(Br)CC1` (stereo not given), the growth inhibition is 7.1% in assay [1]; -11.1% in assay [2]; -8.45% in assay [3]; -12.9% in assay [4]; -2.3% in assay [5]; -9.7% in assay [6].
Take `Nc1nc(SCC(=O)O)nc2nc[nH]c12`: the growth inhibition was -0.15% in assay [1]; 3.15% in assay [2]; -13.3% in assay [3]; -32% in assay [4]; -7.5% in assay [5]; 4.95% in assay [6].
Turning to `O=C1CCCC/C1=C\c1ccc([N+](=O)[O-])cc1`, the growth inhibition in assay [1] is 28.4%; in assay [2], 27.9%; in assay [3], 29.4%; in assay [4], 10.1%; in assay [5] it was 21.8%; in assay [6], 40.4%.
On to `COC(=O)C1(C)C(=O)NC(=O)CC1C` (stereo not given), for which the growth inhibition in assay [1] was 9.65%; in assay [2] it was 0%; in assay [3], 1%; in assay [4] it was -30.5%; in assay [5], -2.5%; in assay [6], -3.2%.
`O=C(NCc1ccccn1)c1ccccc1`: the growth inhibition is 17.5% in assay [1]; 15.8% in assay [2]; -4.45% in assay [3]; -18.9% in assay [4]; 17.1% in assay [5]; 6.8% in assay [6].
Turning to `COC1O[C@H]2CCN(C(=O)OCc3ccccc3)[C@H]2[C@H]1OCc1ccccc1` (stereo not given in full), the growth inhibition is 19.8% in assay [1]; -11.6% in assay [2]; 20.2% in assay [3]; 4.05% in assay [4]; 28.6% in assay [5]; 44.5% in assay [6].
Turning to `CCOC(=O)/C=C1/Nc2cc(F)c(F)cc2NC1=O`, the growth inhibition in assay [1] was -36.1%; in assay [2], 14.1%; in assay [3], 16%; in assay [4] it was 13.8%; in assay [5], 14.6%; in assay [6], -56%.
For `COc1ccc2[nH]cc(C=O)c2c1`, the growth inhibition is 13.3% in assay [1]; -2.95% in assay [2]; -1.65% in assay [3]; 7.25% in assay [4]; -2.1% in assay [5]; 3.5% in assay [6].
Consider `CC1CCCCN1S(=O)(=O)N(C)C` (stereo not given), for which the growth inhibition was 8.65% in assay [1]; 27.1% in assay [2]; -4.95% in assay [3]; -6.1% in assay [4]; 9.55% in assay [5]; 6.15% in assay [6].
In the case of `CC(Oc1ccc2c(-c3ccc(Cl)cc3)cc(=O)oc2c1)C(=O)O` (stereo not given), the growth inhibition in assay [1] was -15.9%; in assay [2], -4.15%; in assay [3], 13.6%; in assay [4], 19.1%; in assay [5], -7.15%; in assay [6] it was 32.9%.
With `CC(C)(C)c1cc(C#N)cc(Br)c1O`, the growth inhibition was 98.6% (active) in assay [1]; 98.7% (active) in assay [2]; 99.3% (active) in assay [3]; 97.2% (active) in assay [4]; 97.7% (active) in assay [5]; 98.7% (active) in assay [6].
For `O=C1c2[nH]c3ccccc3c2CN1CCc1ccccc1`, the growth inhibition in assay [1] was -2.4%; in assay [2], -15.9%; in assay [3], 4.7%; in assay [4] it was -14.5%; in assay [5], -4.45%; in assay [6], -5.1%.
